Where a name gives a salt, the structure may show the parent alone.

This assay has as its system K562. As to the kind of experiment: cell viability relative to vehicle control; higher = less cytotoxic. To be noted: 10 µM; SRSF2 genotype: SRSF2 wt/wt. In short, it runs like this:
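Mutant clones made by CRISPR editing and their isogenic wild-type counterparts, from four leukaemia lines, were exposed to a single 10 µM dose of each library compound for 48 h. The supernatant was then removed and CellTiter-Glo luminescence was read. Viability was reported as percent of the on-plate vehicle control.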
As for `NC(=O)NO` [Hydroxyurea (Cytodrox)], the cell viability amounted to 103%.

Take `Nc1ncnc2c1nc(Br)n2[C@@H]1O[C@@H]2COP(=O)(O)O[C@H]2[C@H]1O` [8-Bromo-cAMP]: the cell viability turned out to be 66.5%.

As for `Cc1cccc(Nc2nc(-c3ccncc3)cs2)c1`, the cell viability was determined as 70.8%.

As for `CC12CCC(CC1)C(C)(C)O2` [Eucalyptol], the cell viability amounted to 104%.

For the molecule `CCc1c(Cl)c(O)c(Cl)c(O)c1C(=O)O[C@H]1[C@H](O)[C@H](OC)[C@H](OC/C2=C\C=C\C[C@H](O)/C(C)=C/[C@H](CC)[C@@H](O[C@@H]3OC(C)(C)[C@@H](OC(=O)C(C)C)[C@H](O)[C@@H]3O)/C(C)=C/C(C)=C/C[C@@H]([C@@H](C)O)OC2=O)O[C@@H]1C` [Fidaxomicin], the cell viability stood at 78.3%.

For `CO[C@H]1/C=C/O[C@@]2(C)Oc3c(C)c(O)c4c(O)c(c(/C=N/N5CCN(C)CC5)c(O)c4c3C2=O)NC(=O)/C(C)=C\C=C\[C@H](C)[C@H](O)[C@@H](C)[C@@H](O)[C@@H](C)[C@H](OC(C)=O)[C@@H]1C` [Rifampin], the cell viability was found to be 93.9%.

Take `COc1ccc(C2CNC(=O)C2)cc1OC1CCCC1` (stereo not drawn) [S-(+)-Rolipram]: the cell viability turned out to be 102%.

On to `C#C[C@]1(O)CC[C@H]2[C@@H]3CCc4cc(OC5CCCC5)ccc4[C@H]3CC[C@@]21C` [Quinestrol], for which the cell viability was 71%.

For the molecule `COc1cccc2cc(-c3nc([C@H]4CC[C@H](C(=O)O)CC4)n4ncnc(N)c34)[nH]c12`, the cell viability turned out to be 32.9%.

For the molecule `O=C(/C=C/c1ccc(O)c(O)c1)c1ccc(O)cc1O` [Butein], the cell viability was 76.8%.

In the case of `CN(C)c1ccc(C(=O)NCCCCCCC(=O)NO)cc1`, the cell viability amounted to 6.13%.

As for `O=c1c2cc(O[C@@H]3O[C@H](CO)[C@@H](O)[C@H](O)[C@H]3O)c(O)cc2oc2cc(O)c([C@@H]3O[C@H](CO)[C@@H](O)[C@H](O)[C@H]3O)c(O)c12` [Neomangiferin], the cell viability was 97%.

As to `O=c1[nH]c(=O)n([C@H]2C[C@H](O)[C@@H](CO)O2)cc1/C=C/Br` [Brivudine], the cell viability turned out to be 103%.

Take `Cc1c(C(=O)Nc2ccc(Oc3ccnc4[nH]cc(-c5ccccc5)c34)c(F)c2)c(=O)n(-c2ccc(F)cc2)n1C`: the cell viability worked out at 76.8%.

As to `CC(=O)CCc1ccc(OC(C)=O)cc1` [Pherocon (4-(4-Acetoxyphenyl)-2-butanone)], the cell viability turned out to be 119%.

Turning to `C[C@@H](N)[C@H]1CC[C@H](C(=O)Nc2ccncc2)CC1`, the cell viability is 102%.

Take `COC(=O)C=Cc1ccc(O)c(OC)c1` [Ferulic acid methyl ester]: the cell viability came out at 108%.

As for `CN1C(N)=N[C@](C)(c2cc(NC(=O)c3ccc(F)cn3)ccc2F)CS1(=O)=O` [Verubecestat (MK-8931)], the cell viability was 98.3%.

Turning to `C[C@H]1O[C@@H](Oc2c(-c3cc(O)c(O)c(O)c3)oc3cc(O)cc(O)c3c2=O)[C@@H](O)[C@@H](O)[C@@H]1O` [Myricitrin (Myricitrine)], the cell viability was found to be 99.4%.

Take `O=C(O)C1=CO[C@@H](O[C@@H]2O[C@H](CO)[C@@H](O)[C@H](O)[C@H]2O)[C@H]2[C@@H]1C=C[C@]2(O)CO` [Monotropein]: the cell viability was found to be 107%.

For `CNC(=O)[C@H](Cc1c[nH]c2ccccc12)NC(=O)[C@@H](CC(=O)NO)CC(C)C` [Ilomastat (GM6001, Galardin)], the cell viability came to 95.8%.

With `COC(c1ccccc1)(c1ccccc1)[C@H](Oc1nc(C)cc(C)n1)C(=O)O` [Ambrisentan], the cell viability was determined as 98.8%.

In the case of `COc1ccc2c3c1O[C@H]1C[C@@H](O)C=C[C@@]31CCN(C)C2` [Galanthamine], the cell viability was determined as 99.9%.

As for `CCC(=O)O[C@@H]1CC(=O)O[C@H](C)C/C=C/C=C/[C@H](O)[C@H](C)C[C@H](CC=O)[C@H](O[C@@H]2O[C@H](C)[C@@H](O[C@H]3C[C@@](C)(O)[C@@H](OC(=O)CC)[C@H](C)O3)[C@H](N(C)C)[C@H]2O)[C@H]1OC` [Midecamycin], the cell viability came to 89.5%.

As for `O=C(O)CCc1ccc(O)cc1O` [Hydroumbellic acid], the cell viability amounted to 90.8%.

Take `CCCn1/c(=N/C(=O)c2cccc(C(N)=O)c2)[nH]c2ccccc21` [Takinib]: the cell viability is 96.3%.

On to `Cc1cc(F)c(Nc2ncnc3cc(OCc4ccccc4)ccc23)cc1O`, for which the cell viability was 94.6%.

As to `COc1ccc(NC(=O)c2ccc(C(=N)N(C)C)cc2)c(C(=O)Nc2ccc(Cl)cn2)c1` [Betrixaban maleate], the cell viability turned out to be 89.5%.

`Cc1cn([C@H]2C=C[C@@H](CO)O2)c(=O)[nH]c1=O` [Stavudine]: the cell viability was found to be 98.3%.

`O=C1/C(=C/c2cccs2)CC/C1=C\c1cccs1`: the cell viability is 110%.

On to `CN1CC(=O)N2[C@H](c3ccc4c(c3)OCO4)c3[nH]c4ccccc4c3C[C@@H]2C1=O` [Tadalafil (Cialis)], for which the cell viability amounted to 106%.

For the origin of these results see the supplement of paper PMC10981050.
